In the library only some 5.2% were active in any assay of this set; here they are far more common.
A3G deaminase: APOBEC3G DNA deaminase inhibitors, primary screen, biochemical, fluorescence, single-stranded DNA substrate, uHTS; inhibition, % at 20 µM; recombinant A3G, ssDNA deamination FAM/TAMRA fluorescence; 0.28% of 330,000 active;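 active = inhibition of at least 40% at 20 µM, with no more than 30% in the related APOBEC3A deaminase screen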
A3A deaminase: APOBEC3A ssDNA deaminase inhibitors, primary screen, selectivity assay for APOBEC3G inhibitor project, biochemical, FAM/TAMRA oligo cleavage fluorescence; DNA dC->dU-editing enzyme APOBEC-3A (Homo sapiens), P31941; recombinant A3A, FAM/TAMRA ssDNA deamination fluorescence; inhibition, % at 20 µM; 0.41% of 330,000 active; AID 493011, 2011;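 active = at least 40% inhibition at 20 µM here, with at most 30% in a related deaminase screen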
Target sequence (P31941 whole entry, looked up): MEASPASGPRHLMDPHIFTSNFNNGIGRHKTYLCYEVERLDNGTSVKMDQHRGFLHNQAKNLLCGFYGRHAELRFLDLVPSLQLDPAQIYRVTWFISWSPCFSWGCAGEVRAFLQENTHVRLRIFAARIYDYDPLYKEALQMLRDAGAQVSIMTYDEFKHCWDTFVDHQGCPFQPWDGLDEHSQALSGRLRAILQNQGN
ALR H2O2 inh: inhibitors of human ALR sulfhydryl oxidase, primary screen, biochemical, H2O2 detection, HRP-luminol luminescence, single point; inhibition, % (test concentration not listed); purified ALR, DTT oxidation; AID 485317, 2010; 3.8% of 290,000 active;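 active = mean replicate inhibition above about 79%, with every replicate also reaching it, limit read from the data; inconclusive = only one of the two criteria met; inactive = mean below limit and not every replicate reaching it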
Target sequence (P55789 whole entry, looked up): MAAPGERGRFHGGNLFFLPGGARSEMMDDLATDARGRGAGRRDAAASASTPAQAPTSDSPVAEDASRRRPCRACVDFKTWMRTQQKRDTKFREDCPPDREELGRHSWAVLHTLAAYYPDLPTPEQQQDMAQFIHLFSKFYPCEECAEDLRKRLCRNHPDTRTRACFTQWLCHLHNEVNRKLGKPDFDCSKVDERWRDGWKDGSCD
PfM18AAP inh: PfM18AAP inhibitors, malaria aminopeptidase, primary screen, biochemical, QFRET, recombinant enzyme; inhibition, % at 7.35 µM; 1.2% of 290,000 active; H-Glu-NHMec fluorogenic cleavage; M18 aspartyl aminopeptidase (Plasmodium falciparum 3D7);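 active = inhibition above the campaign mean inhibition over all tested compounds plus 3 SD, cut at about 28% in these data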
CR mimetic SO: reduction of superoxide in aged yeast, primary screen, HTS | AID 2690, 2010 | 0.18% of 330,000 active | superoxide response (% of plate mean), % at 10 µM | S. cerevisiae aged cells, superoxide DHE fluorescence; hits give low values;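 active = superoxide response under a set limit, about three screen SD below normal, cut at about 65% in these data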;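 note: yeast aged for seven days with compound at 30 °C before DHE staining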
CendR NRP1 mod: modulators of CendR peptide binding to NRP-1, primary screen, biochemical, fluorescence polarization, uHTS. FAM-RPARPAR peptide binding to NRP-1. Neuropilin-1 (Homo sapiens), O14786. AID 602438, 2012. inhibition, % at 25 µM. 0.85% of 360,000 active;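 active = inhibition or corrected inhibition above about 18%, plus a signal ratio from 0.5 to 1.5, limit read from the data, passing the limit was not always enough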
Large screens that a line does not name were inactive.

Cc1ccc(C(=O)NC2CCN(CC(=O)NC3CCC(C)CC3)CC2)cc1 (stereo not drawn)	none
CNC(=O)NC(=O)C(C)OC(=O)c1c(C)noc1C (stereo not drawn)	CendR NRP1 mod 43
CCCCC(=O)Nc1nc2c(OC)ccc(OC)c2s1	none
Cc1sc2nc(CSCC(=O)Nc3ccc(OC(F)F)cc3)[nH]c(=O)c2c1C	ALR H2O2 inh 97.2
O=C(Nc1cccc(F)c1)C1CCCN(S(=O)(=O)c2ccccc2)C1 (stereo not drawn)	none
Cc1nn(C)c(N)c1-c1ccccc1	none
COc1ccc(C)cc1CN1C(=O)c2ccccc2C1=O	none
COc1ccc(SC[C@H](C)CN2CC[C@H](C(C)(C)C)CCC2=O)cc1	ALR H2O2 inh 99 (no result: PfM18AAP inh)
O=C(O)/C=C/C(=O)Nc1ccc(C2(c3ccc(NC(=O)/C=C/C(=O)O)cc3)c3ccccc3-c3ccccc32)cc1	ALR H2O2 inh 98
CC(=O)c1cccc(NC(=O)CSc2nc(=O)n(CCN3CCOCC3)c3c2CCC3)c1	none (no result: PfM18AAP inh)
O=C(CSc1ccccc1)N1CCN(c2ccc(F)cc2)CC1	none (no result: ALR H2O2 inh, PfM18AAP inh)
CC(C)N(CCCNC(=O)c1ccc(CS(=O)(=O)c2c(Cl)cccc2Cl)o1)Cc1ccccc1	none
CCN(CC)C(=O)CSc1nc2ccc(NC(=O)CSc3nccn3C)cc2s1	ALR H2O2 inh 99
CCCc1cc(=O)[nH]c(SCc2nc3ccc([N+](=O)[O-])cc3[nH]2)n1	ALR H2O2 inh 98.7
CC1CN(C(=O)c2cc3cc(Cl)cc(Cl)c3oc2=O)CC(C)O1 (stereo not drawn)	none
O=C(c1ccccc1)[C@H]1CC=CC[C@H]1C(=O)O	none
CCOC(=O)N1CCN(C(=O)CNC(=O)c2ccc(Br)cc2)CC1	CendR NRP1 mod 27
COC(=O)n1c(=S)oc2cc(Cl)ccc21	ALR H2O2 inh 96.2 (no result: CendR NRP1 mod)
CCc1cc(=O)oc2cc(C)cc(OC(C)C(=O)NCC(O)c3ccccc3)c12 (stereo not drawn)	none
CC(=O)N1CCN(c2ccc(NCc3ccc(C)cc3)cc2)CC1	ALR H2O2 inh 99
OCCCn1c(C2CCCN2c2nc(-c3ccc(F)cc3)cs2)nc2cc(Cl)c(N3CCCCC3)cc21 (stereo not drawn)	none (no result: PfM18AAP inh)
CCS(=O)(=O)c1nc(S(=O)(=O)c2ccc(C)cc2)c(N2CCC(O)CC2)s1	none
O=C1NCC2=C1C(c1ccccc1)Nc1ccccc1N2 (stereo not drawn)	none
CCN1CCN(CCCNC(=O)C2CCCN(c3nnc(-n4cccc4)s3)C2)CC1 (stereo not drawn)	none
COc1ccc(C2=C/C(=C\c3ccc(OC(C)=O)cc3)C(=O)O2)cc1	ALR H2O2 inh inconclusive, CendR NRP1 mod 108
O=C(Cn1c(=O)[nH]n(-c2ccccc2)c1=O)N1CCCc2ccccc21	none
S=c1[nH]nc(-c2ccccc2)n1/N=C/c1cccc(Cl)c1	none (no result: ALR H2O2 inh)
Cc1ccccc1-n1ncc2c1CC(C)(C)CC2NC(=O)c1ccncc1 (stereo not drawn)	CendR NRP1 mod 44
CCCCNC(=S)N1CCn2cccc2C1c1ccccc1 (stereo not drawn)	CendR NRP1 mod 27.1
CC1(C)Cc2c(cnn2-c2ccc(F)cc2)C(NC(=O)CCN2CCCCO2)C1 (stereo not drawn)	none
O=C(NCc1n[nH]c(=S)n1-c1ccc(Cl)c(Cl)c1)c1ccc(S(=O)(=O)N2CCOCC2)cc1	none (no result: ALR H2O2 inh)
CCOC(=O)c1nnn(-c2nonc2-n2cccc2)c1CN1CCCCC1	none (no result: ALR H2O2 inh)
Cc1nc2ccc(S(=O)(=O)NC(C(=O)NC3CCCC3)C(C)C)cc2s1 (stereo not drawn)	ALR H2O2 inh 96
NC(=O)c1ccc(NCc2ccco2)c([N+](=O)[O-])c1	none
CCOc1ccccc1CNC(=O)C1CCN(c2nnc(C)c3c(C)n(-c4ccc(C)cc4)nc23)CC1	none
CCN(CC)c1ccc(CNc2nc3ccccc3n2CCN2CCCCC2)cc1	ALR H2O2 inh 99
COCC(=O)NCCSc1c(C)[nH]c2ccccc12	ALR H2O2 inh 86.1
OC[C@H]1O[C@@H](Oc2cc(O)cc(/C=C/c3ccc(O)cc3)c2)[C@H](O)[C@@H](O)[C@@H]1O	ALR H2O2 inh 99, PfM18AAP inh 40 (no result: A3G deaminase, A3A deaminase, CendR NRP1 mod)
Cc1nn(C2CCCCC2)c(N)c1-c1ccccc1	ALR H2O2 inh 97
COc1ccc(-c2cc(C#N)nc(Cl)n2)cc1	none
CCn1c(CC(=O)Nc2ccc(C)cc2)nnc1SCC(=O)N1CCN(c2ccccc2)CC1	ALR H2O2 inh 89
CCOc1cccc(/C=N/NC(=O)c2cccnc2)c1O	ALR H2O2 inh inconclusive
O=C(c1ccc(F)cc1Cl)N(Cc1ccco1)C1CCS(=O)(=O)C1 (stereo not drawn)	none (no result: ALR H2O2 inh, PfM18AAP inh)
O=C(Nc1ccc(N2CCOCC2)cc1)c1cc(-n2cnnc2)ccc1Cl	CendR NRP1 mod 26
CN(C)c1ccc(NC(=O)/C=C/c2c(Cl)cccc2Cl)cc1	none
CC(C)c1ccc2c(c1)C(=O)NC(C)(C)C2	ALR H2O2 inh 92.3
O=C(c1ccccc1)c1cc2ccc(O)cc2oc1=O	none
COc1ccc(C(=O)N/N=C(\C)CC(=O)Nc2ccc3c(c2)OCO3)cc1	none
Cc1ccc(-c2ccnc3nc(-n4cccc4)nn23)o1	none
CC(C)=CCc1c(O)cc(O)c2c(=O)c(O[C@@H]3O[C@@H](C)[C@H](O)[C@@H](O)[C@H]3O)c(-c3ccc(O)cc3)oc12	none (no result: ALR H2O2 inh, PfM18AAP inh)
COc1ccc(-c2nc(CS(=O)CC(=O)NC3CCC(C)CC3)c(C)o2)cc1OC (stereo not drawn)	ALR H2O2 inh 99.5
CCc1ccc(-c2nc3ccc(Br)cc3c(C(=O)O)c2C)s1	none
CCOC(=O)C1CCCN(C(=O)c2cc(-c3ccccc3)on2)C1 (stereo not drawn)	none
c1ccc2c(c1)CC(N1CCCCC1)c1ccccc1N2 (stereo not drawn)	ALR H2O2 inh 84.8
O=C(O)CNC(=O)CC1S/C(=N/N=C2/NC(=O)CS2)NC1=O (stereo not drawn)	ALR H2O2 inh 90
COc1cccc2cc(-c3ccnc(=S)[nH]3)oc12	ALR H2O2 inh 99.0 (no result: CendR NRP1 mod)
O=C1CCC(=O)N1CCc1c[nH]c2ccccc12	none
CC(=O)c1cccc(NC(=O)C2CCN(S(=O)(=O)c3ccccc3)CC2)c1	none
O=C(CSc1nnc(CNC(=O)c2c(F)cccc2Cl)o1)Nc1ccc2c(c1)OCCO2	ALR H2O2 inh 99
N#Cc1ccccc1OCC(=O)Nc1c(C(=O)C2CC2)oc2ccccc12	ALR H2O2 inh 90
O=C(COC(=O)CCc1nc2ccccc2s1)Nc1ccc(S(=O)(=O)N2CCOCC2)cc1	none (no result: PfM18AAP inh)
Cc1ccc2c(Cl)cc(Cl)c(OCC(=O)Nc3cccc(S(N)(=O)=O)c3)c2n1	none
COC(=O)c1ccc(/C=C/C(=O)c2ccc(OC)c(OC)c2)cc1	ALR H2O2 inh 99
